# High-throughput results deposited in PubChem BioAssay by Broad Institute.
# Only some compounds are listed: those with a hit (about 3.4% of all), similar ones and a draw of the others.
# rRNA inh HTS – inhibits bacterial ribosomal RNA function over humanized ribosomes; E. coli WT GFP vs humanized-ribosome RFP mutants, fluorescence, 24 h; hits give low values; DMSO median 0, no signal -100; GFP signal change (wild-type ribosome), % (test concentration not listed); 350,000 tested, 1.6% active; AID 720706;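 active means significant combined selectivity score with lowered wild-type GFP, culture density cut under 30%, mutant RFP and density less affected; inactive means any of these conditions unmet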
# SIRT5 inh – blocks human SIRT5 desuccinylation of peptide; Q9NXA8; Purified SirT5, succinyl-peptide AMC, trypsin-coupled fluorescence; inhibition, % at 15 µM; 330,000 tested, 1.1% active; in the data active means inhibition above about 15%
# Target sequence (Q9NXA8 whole entry, looked up): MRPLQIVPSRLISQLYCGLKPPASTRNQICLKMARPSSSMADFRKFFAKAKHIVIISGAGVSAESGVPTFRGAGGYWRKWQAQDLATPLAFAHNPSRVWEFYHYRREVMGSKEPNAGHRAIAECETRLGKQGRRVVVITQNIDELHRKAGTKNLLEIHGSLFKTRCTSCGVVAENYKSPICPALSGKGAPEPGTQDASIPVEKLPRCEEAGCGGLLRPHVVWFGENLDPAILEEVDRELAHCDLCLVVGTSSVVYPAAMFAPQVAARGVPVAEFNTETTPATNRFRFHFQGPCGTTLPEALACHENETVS
# LGR2 inh – inhibitors of bursicon-induced Drosophila LGR2 receptor cAMP signaling; HEK293 LGR2, CRE-luciferase, bursicon-stimulated, 4 h; inhibition, % at 9.99 µM; 380,000 tested, 0.35% active; AID 720647;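 active means drop in luminescence signal, shown as inhibition above about 50% in the replicate tests, limit read from the data, passing the limit was not always enough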;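 further: agonist challenge used bursicon conditioned medium at about half maximal strength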
# EWS-Fli block – EWS/Fli transcriptional activity inhibition; 350,000 tested, 0.67% active; A673 NR0B1-luciferase reporter, viability-normalised; inhibition, % at 12.6 µM; AID 651661;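 active means mean inhibition of at least 50% after viability correction, with every replicate also passing that limit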;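 further: firefly luciferase signal divided by Alamar Blue viability fluorescence both relative to DMSO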
# PAX8 reporter – PAX8 transcriptional activity inhibition; inhibition, % at 12.6 µM; RMG-I TPO-luciferase reporter, SteadyGlo, 24 h; 360,000 tested, 1.2% active; AID 652154;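 active means mean replicate inhibition at least 60% with every replicate also reaching 60%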;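 further: luciferase light reporting Pax8 driven TPO promoter activity; plate controls were median of neutral control wells for no effect and mitoxantrone controls for full effect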
# PGC1a acetyl inh – PGC1a acetylation modulation, inhibitor mode; U2OS PGC1a acetylation, AlphaScreen anti-acetyl-lysine; with virally co-expressed GCN5 acetyltransferase; inhibition, % at 15.6 µM; 350,000 tested, 0.17% active;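 active means every replicate shows inhibition of at least 40%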;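 further: 0% = neutral control wells and 100% = positive control wells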
# The depositor's hits bear a star; · = no result shown.
SMILES,rRNA inh HTS,SIRT5 inh,LGR2 inh,EWS-Fli block,PAX8 reporter,PGC1a acetyl inh
C[C@H]1CCCCO[C@@H](CN(C)C(=O)Nc2ccccc2)[C@@H](C)CN([C@@H](C)CO)C(=O)c2cc(NC(=O)NC3CCCCC3)ccc2O1,4.9,4.0,62.9*,-4.8,24.3,5.0
C[C@H](CO)N1C[C@H](C)[C@@H](CN(C)Cc2ccc(Cl)c(Cl)c2)Oc2ccc(NS(=O)(=O)c3ccccc3)cc2CC1=O,0.7,28.0*,4.1,-8.1,83.3*,-0.6
Cc1ccc(Cl)cc1N1CCN(C(=O)c2noc(C)c2[N+](=O)[O-])CC1,-11.3,-4.7,9.5,70.3*,105.3*,·
COC(=O)C1=C(C)N(Cc2ccc(C(F)(F)F)cc2)C(=NCc2ccc(C(F)(F)F)cc2)NC1c1cccc(C(F)(F)F)c1 (stereo not given),-38.2,·,-15.2,48.5,34.5,·
COC(=O)c1c(C)nc(C)c(C(=O)OC)c1-c1ccsc1,-40.0*,-0.3,-3.3,11.2,20.4,2.5
CC1Oc2ccccc2C=C1/C=N/Nc1ccc(C(=O)O)cc1 (stereo not given),-22.6*,3.7,-93.6,-43.5,-56.1,-10.7
COc1cccc(CN2[C@@H]3CNC[C@H]2C3c2ccc(-c3cccc(C#N)c3)cc2)c1 (stereo not given in full),0.5,4.5,19.8,7.2,-2.6,-0.9
COc1ccc(-c2cc(=O)c3cc(O)ccc3o2)cc1,·,·,-24.2,-93.9,·,-36.9
CN(C)Cc1cn(CC[C@@H]2CC[C@H](N)[C@H](CO)O2)nn1,2.7,20.6*,7.8,-2.3,0.5,-1.9
COCC(=O)Nc1ccc2c(c1)C(=O)N(C)C[C@H](OC)[C@H](C)CN(Cc1ccccc1)[C@@H](C)CO2,-0.7,5.7,-3.6,-2.7,·,-7.6
CC(=O)N1CC(C)Sc2ccc(S(=O)(=O)NCCc3ccccc3)cc21 (stereo not given),-25.4*,-0.9,-13.8,·,-18.3,-13.0
CC(C)C[C@H]1COCc2cn(nn2)CC[C@H](Cc2cccc(Cl)c2)C(=O)N1,-0.4,·,·,·,·,·
NC(=O)c1c(NC(=O)c2ccccc2C(=O)O)sc2c1CCCC2,3.6,0.8,4.4,-0.3,17.5,4.3
C[C@@H]1CN([C@H](C)CO)S(=O)(=O)c2ccc(C#CCN(C)C)cc2O[C@H]1CN(C)Cc1ccccc1F,-29.1,-2.0,-9.5,18.9,·,-26.1
c1ccc(N2CCN(Cc3ccnc4ccccc34)CC2)cc1,·,·,·,·,·,16.6
CCCC(=O)Nc1ccc2c(c1)C(=O)N(C)[C@H]1CC[C@@H](CC(=O)O)O[C@H]1CO2,0.1,3.0,8.8,-0.6,0.2,1.8
O=C(N[C@@H]1C=C[C@H](CC(=O)N2CCOCC2)O[C@H]1CO)c1cccc(F)c1,-2.8,-0.4,-8.8,-1.2,-5.1,-8.5
COc1ccc(C#Cc2ccc3c(c2)O[C@@H](CN(C)S(=O)(=O)c2ccccc2F)[C@H](C)CN([C@@H](C)CO)S3(=O)=O)cc1,4.3,4.4,4.7,8.8,3.1,-4.3
C[C@@H]1CCCCO[C@@H](CN(C)Cc2ccc(Cl)c(Cl)c2)[C@@H](C)CN([C@H](C)CO)C(=O)c2cc(NC(=O)Nc3ccc(C(F)(F)F)cc3)ccc2O1,-0.6,-2.0,22.8,1.2,59.2,6.6
COc1ccc(NC(=O)N2CC(=O)N3[C@@H](CO)[C@@H](c4ccc(/C=C/c5ccccc5)cc4)[C@@H]3C2)cc1,·,0.0,·,12.8,89.1*,-8.2
COc1ccc2c3c(n(C)c2c1)[C@H](CO)N(C(=O)C1CC1)CC31CN(C(=O)CN(C)C)C1,2.0,3.6,-5.1,-10.7,2.4,·
O=C(COC(=O)c1ccco1)Nc1cccc(S(=O)(=O)N2CCOCC2)c1,4.7,-1.5,-2.9,3.3,91.7*,1.8
COc1ccc(NC(=O)Nc2ccc3c(c2)C(=O)N([C@H](C)CO)C[C@@H](C)[C@@H](CN(C)S(=O)(=O)c2cn(C)cn2)O3)cc1,0.1,-3.2,-12.2,2.0,·,1.4
COc1cc(C(=O)N(C)CCOc2ccc(C)cc2)ccc1OC1CCN(C(C)=O)CC1,·,-0.1,·,2.4,-11.6,11.7
CC(=O)c1c(C)oc2c1C(=O)c1ccccc1C2=O,30.0,·,-4.0,·,10.3,·
SMILES,rRNA inh HTS,SIRT5 inh,LGR2 inh,EWS-Fli block,PAX8 reporter,PGC1a acetyl inh
CON(C)C(=O)CC(CNC(=O)OC(C)(C)C)c1ccc(Cl)cc1 (stereo not given),11.5,21.5*,-5.0,-0.6,5.5,·
CCN1[C@H](C(=O)NCCCN(C)C)[C@@H](CO)[C@@H]2Cn3c(ccc(C4=CCCC4)c3=O)[C@@H]21,0.5,-4.3,0.3,4.3,·,·
CO[C@@H]1CN(C)C(=O)c2ccc(NC(=O)Nc3c(C)noc3C)cc2OC[C@H](C)N(CC2CC2)C[C@@H]1C,2.2,-1.7,7.5,-7.9,-12.9,100.7*
C=CCN=C1NC(c2cccc(Cl)c2)C(C(=O)OC)=C(C)N1Cc1ccc(C(F)(F)F)cc1 (stereo not given),-55.4,·,17.2,14.4,-3.3,·
CCC(=O)N1[C@H](CN(C)C(=O)c2ccccc2F)[C@@H](c2ccccc2)[C@@H]1CO,2.7,·,4.6,-7.7,-14.9,3.5
Cc1ccccc1Nc1nc(N)nc(-c2oc3ccccc3c2C)n1,-36.5*,-3.6,-120.3,-106.3,-130.9,6.4
